Data as given in the supplement of paper PMC10849652.
About 7,900 targets were measured; listed, in parts, are those with a hit and a random draw of the rest. About 0.6% of all pairs of compound and target were hits.

Assays:
Assay in all cases: log2 fold change, soluble protein after heating vs DMSO (PISA); higher = thermal stabilisation; K562 cells, 10 uM, 30 min; active = over 0.2 and 3.5 SD of the protein, either way, in both replicates (recomputed)
erlotinib = compound: C#Cc1cccc(Nc2ncnc3cc(OCCOC)c(OCCOC)cc23)c1 [erlotinib]
Outline: (§1)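 Soluble protein was defined as the supernatant after 21,000xg for 90 min. It came from K562 cells at 2×10^6 cells/mL given 10 μM compound for 30 min, heated in aliquots for 3 min across 48°C-58°C, pooled, and extracted in PBS with 0.5% NP-40 at 4°C, and was quantified by TMTpro 16plex LC-MS/MS with equalised channel sums. Thermal stability against control samples, from duplicates, is reported as log2 fold change.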

[1] = compound: C/C(=N\NC(=O)C1=CC(=CC=C1)S(=O)(=O)N2CCOCC2)/C3=C(C=CC(=C3)Cl)O
Outline: as §1

[2] = compound: C1=CC(=C(C=C1Cl)C2=NC3=NC=CN=C3C(=N2)NC4=CC=NC=C4)F
Outline: as §1

[3] = compound: C1=CC(=CC=C1C2=NC3=C(N2)C=C(C=C3)C(=O)N)OC4=CC=C(C=C4)Cl
Outline: as §1

[4] = compound: C1=CC2=C(C=CC(=C2)/C=C\3/C(=O)NC(=NCC4=CC=CS4)S3)N=C1
Outline: as §1

[5] = compound: C1=CC2=NC=CN=C2C=C1/C=C/3\C(=O)NC(=O)S3
Outline: as §1

[6] = compound: C1=CC=C(C=C1)C2=NC(=C(N2)C3=CC=NC=C3)C4=CC(=C(C=C4)Cl)O
Outline: as §1

[7] = compound: C1=CC=C2C(=C1)C3=NNC4=CC=CC(=C43)C2=O
Outline: as §1

[8] = compound: C1CCN(C1)C(=O)NC2=CC=CC(=C2)NC3=NC=C(C(=N3)NCCC4=CN=CN4)Br
Outline: as §1

[9] = compound: C1CN(CCC1(CC2=CC=C(C=C2)Cl)N)C3=NC=NC4=C3C=CN4
Outline: as §1

Measured: log2 fold change

RPS13 (UniProt P62277)
inactive: erlotinib -0.156 | [1] -0.17 | [2] -0.544 | [3] 0.088 | [4] -0.11 | [5] -0.053 | [6] -0.088 | [7] -0.015 | [8] 0.101 | [9] -0.184

RNPEP (UniProt Q9H4A4)
inactive: erlotinib 0.053 | [1] 0.053 | [2] 0.053 | [3] 0.007 | [4] 0.009 | [5] 0.019 | [6] 0.036 | [7] -0.008 | [8] -0.004 | [9] -0.016

RAD50 isoform 2 (UniProt Q92878)
inactive: erlotinib 0.02 | [1] 0.034 | [2] 0.076 | [3] 0.001 | [4] 0.029 | [5] 0 | [6] 0.02 | [7] 0.015 | [8] -0.034 | [9] 0.029

RRS1 (UniProt Q15050)
inactive: erlotinib -0.099 | [1] -0.205 | [2] -0.536 | [3] -0.003 | [4] -0.095 | [5] 0.004 | [6] -0.18 | [7] -0.018 | [8] 0.162 | [9] -0.219

SASH1 (UniProt O94885)
inactive: erlotinib -0.013 | [1] 0.12 | [2] 0.145 | [3] -0.01 | [4] -0.104 | [5] -0.009 | [6] 0.005 | [7] 0.107 | [8] -0.041 | [9] -0.079

RPS2 (UniProt P15880)
inactive: erlotinib -0.199 | [1] -0.138 | [2] -0.323 | [3] 0.047 | [4] -0.1 | [5] -0.039 | [6] -0.064 | [7] -0.041 | [8] 0.086 | [9] -0.162

RPS14 (UniProt P62263)
inactive: erlotinib -0.166 | [1] -0.077 | [2] -0.124 | [3] 0.027 | [4] -0.149 | [5] -0.04 | [6] 0.039 | [7] 0.045 | [8] 0.031 | [9] -0.126

RSRC1 (UniProt Q96IZ7)
UniProt Q96IZ7, sequence (Q96IZ7 whole entry, looked up): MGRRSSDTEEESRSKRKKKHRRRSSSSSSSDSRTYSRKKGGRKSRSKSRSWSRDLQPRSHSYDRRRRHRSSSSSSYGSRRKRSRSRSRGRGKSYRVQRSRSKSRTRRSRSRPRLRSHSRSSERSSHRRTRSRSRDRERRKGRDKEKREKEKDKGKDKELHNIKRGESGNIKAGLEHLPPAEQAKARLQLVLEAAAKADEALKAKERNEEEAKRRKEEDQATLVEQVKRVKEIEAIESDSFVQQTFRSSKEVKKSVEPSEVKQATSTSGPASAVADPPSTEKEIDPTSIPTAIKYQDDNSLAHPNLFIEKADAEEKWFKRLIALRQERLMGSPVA
inactive: erlotinib 0 | [1] 0.135 | [2] -0.148 | [3] 0.071 | [4] -0.033 | [5] -0.057 | [6] -0.026 | [7] -0.073 | [8] 0.016 | [9] -0.1

RBIS (UniProt Q8N0T1)
UniProt Q8N0T1, sequence (Q8N0T1 whole entry, looked up): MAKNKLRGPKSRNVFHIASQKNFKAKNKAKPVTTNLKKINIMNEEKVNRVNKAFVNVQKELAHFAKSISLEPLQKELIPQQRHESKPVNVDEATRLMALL
inactive: erlotinib -0.051 | [1] 0.015 | [2] -0.038 | [3] 0.044 | [4] 0.007 | [5] 0.031 | [6] -0.121 | [7] -0.083 | [8] 0.037 | [9] -0.093

RAB5C isoform 2 (UniProt P51148)
UniProt P51148, sequence (P51148 whole entry, looked up): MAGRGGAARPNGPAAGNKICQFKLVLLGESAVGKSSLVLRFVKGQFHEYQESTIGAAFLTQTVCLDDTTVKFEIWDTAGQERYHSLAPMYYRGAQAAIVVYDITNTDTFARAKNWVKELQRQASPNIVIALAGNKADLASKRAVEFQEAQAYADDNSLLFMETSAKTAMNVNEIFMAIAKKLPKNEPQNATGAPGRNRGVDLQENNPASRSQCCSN
inactive: erlotinib 0 | [1] 0.042 | [2] 0.066 | [3] 0.015 | [4] -0.083 | [5] 0.014 | [6] 0.012 | [7] 0.015 | [8] -0.003 | [9] 0.043

SCO2 (UniProt O43819)
UniProt O43819, sequence (O43819 whole entry, looked up): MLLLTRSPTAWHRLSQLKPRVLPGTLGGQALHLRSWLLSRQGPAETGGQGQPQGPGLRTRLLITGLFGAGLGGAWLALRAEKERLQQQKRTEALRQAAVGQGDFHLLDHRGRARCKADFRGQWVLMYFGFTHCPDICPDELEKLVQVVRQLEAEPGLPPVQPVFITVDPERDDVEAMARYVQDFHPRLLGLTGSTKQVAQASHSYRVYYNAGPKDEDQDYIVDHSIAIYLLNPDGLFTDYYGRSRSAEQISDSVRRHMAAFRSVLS
inactive: erlotinib 0.092 | [1] 0.012 | [2] 0.055 | [3] 0.048 | [4] 0.243 | [5] -0.054 | [6] 0.017 | [7] 0.163 | [8] -0.042 | [9] 0.101

RARS2 (UniProt Q5T160)
UniProt Q5T160, sequence (Q5T160 whole entry, looked up): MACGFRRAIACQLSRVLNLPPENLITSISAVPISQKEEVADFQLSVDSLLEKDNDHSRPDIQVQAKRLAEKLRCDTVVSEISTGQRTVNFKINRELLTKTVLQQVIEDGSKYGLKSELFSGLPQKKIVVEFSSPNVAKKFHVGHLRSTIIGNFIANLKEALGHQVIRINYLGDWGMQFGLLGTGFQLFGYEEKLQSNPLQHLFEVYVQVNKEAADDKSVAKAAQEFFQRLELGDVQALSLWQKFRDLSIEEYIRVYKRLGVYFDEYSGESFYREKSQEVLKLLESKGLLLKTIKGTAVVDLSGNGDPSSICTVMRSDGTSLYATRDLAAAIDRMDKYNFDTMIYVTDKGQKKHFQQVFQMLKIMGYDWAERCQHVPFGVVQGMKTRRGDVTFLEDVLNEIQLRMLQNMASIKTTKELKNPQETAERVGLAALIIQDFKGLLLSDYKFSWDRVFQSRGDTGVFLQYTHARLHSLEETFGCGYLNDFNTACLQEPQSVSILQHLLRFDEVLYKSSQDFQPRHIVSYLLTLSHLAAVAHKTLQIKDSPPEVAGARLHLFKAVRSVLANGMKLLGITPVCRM
inactive: erlotinib 0.009 | [1] 0.057 | [2] 0.063 | [3] 0.029 | [4] 0.015 | [5] 0.014 | [6] 0.056 | [7] 0 | [8] 0.022 | [9] 0.038

RAB3GAP2 (UniProt Q9H2M9)
inactive: erlotinib 0.068 | [1] 0.083 | [2] -0.043 | [3] -0.058 | [4] 0.035 | [5] -0.011 | [6] -0.025 | [7] 0.004 | [8] -0.068 | [9] -0.018

SART3, A0A499FI31
inactive: erlotinib -0.034 | [1] 0.058 | [2] 0.102 | [3] 0.032 | [4] 0.032 | [5] 0.084 | [6] -0.004 | [7] -0.045 | [8] -0.078 | [9] -0.014

ROCK2 (UniProt O75116)
inactive: erlotinib 0.05 | [1] 0.02 | [2] 0.031 | [3] 0.003 | [4] 0.158 | [5] 0.126 | [6] -0.009 | [7] -0.071 | [8] 0.036 | [9] 0.099

RNF14 (UniProt Q9UBS8)
inactive: erlotinib -0.006 | [1] 0.038 | [2] 0.048 | [3] 0.043 | [4] 0.015 | [5] -0.019 | [6] 0.014 | [7] -0.029 | [8] 0.002 | [9] 0.071

RRAS2 isoform 4 (UniProt P62070)
UniProt P62070, sequence (P62070 whole entry, looked up): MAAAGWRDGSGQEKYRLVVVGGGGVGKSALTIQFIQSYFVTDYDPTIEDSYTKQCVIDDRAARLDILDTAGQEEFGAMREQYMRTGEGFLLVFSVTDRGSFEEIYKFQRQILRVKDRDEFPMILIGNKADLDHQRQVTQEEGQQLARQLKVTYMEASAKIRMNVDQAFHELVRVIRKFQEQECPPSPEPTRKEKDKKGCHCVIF
inactive: erlotinib 0.002 | [1] -0.076 | [2] -0.046 | [3] 0.015 | [4] -0.006 | [5] 0.038 | [6] -0.015 | [7] -0.059 | [8] -0.085 | [9] 0.093

SH3GL1 (UniProt Q99961)
inactive: erlotinib 0.024 | [1] 0.068 | [2] 0.013 | [3] 0.003 | [4] 0.058 | [5] 0.022 | [6] 0.019 | [7] 0.004 | [8] -0.047 | [9] -0.045

RBM26 isoform 2 (UniProt Q5T8P6)
inactive: erlotinib 0.174 | [1] 0.216 | [2] 0.25 | [3] -0.004 | [4] -0.018 | [5] 0 | [6] 0.113 | [7] 0.002 | [8] -0.027 | [9] 0.012

REEP4 (UniProt Q9H6H4)
inactive: erlotinib -0.024 | [1] 0.027 | [2] -0.049 | [3] 0.026 | [4] -0.018 | [5] 0.005 | [6] 0.063 | [7] -0.04 | [8] 0.047 | [9] -0.081

RRP9 (UniProt O43818)
inactive: erlotinib 0.018 | [1] -0.04 | [2] -0.099 | [3] -0.004 | [4] -0.042 | [5] 0.03 | [6] -0.114 | [7] -0.085 | [8] -0.081 | [9] -0.016

ROCK1 (UniProt Q13464)
inactive: erlotinib 0.049 | [1] -0.025 | [2] 0.042 | [3] -0.007 | [4] 0.199 | [5] 0.027 | [6] -0.007 | [7] -0.018 | [8] 0.032 | [9] 0.205

RBM12 (UniProt Q9NTZ6)
inactive: erlotinib 0.092 | [1] 0.187 | [2] 0.123 | [3] -0.022 | [4] 0.117 | [5] -0.003 | [6] -0.008 | [7] 0.011 | [8] -0.046 | [9] 0.006

SENP6 (UniProt Q9GZR1)
inactive: erlotinib 0.028 | [1] 0.033 | [3] -0.049 | [4] -0.029 | [5] 0.08 | [6] -0.011 | [7] -0.078 | [8] -0.061 | [9] 0.049
active: [2] 0.237

RAB9A (UniProt P51151)
inactive: erlotinib 0.037 | [1] 0.05 | [2] 0.017 | [3] 0.016 | [4] 0.046 | [5] -0.022 | [6] -0.005 | [7] -0.01 | [8] 0.017 | [9] 0.056

SDCBP (UniProt O00560)
inactive: erlotinib -0.048 | [1] -0.1 | [2] -0.058 | [3] 0.047 | [4] -0.036 | [5] -0.008 | [6] 0.034 | [7] 0.002 | [8] -0.021 | [9] -0.045

RB1CC1 (UniProt Q8TDY2)
UniProt Q8TDY2, sequence (Q8TDY2 whole entry, looked up): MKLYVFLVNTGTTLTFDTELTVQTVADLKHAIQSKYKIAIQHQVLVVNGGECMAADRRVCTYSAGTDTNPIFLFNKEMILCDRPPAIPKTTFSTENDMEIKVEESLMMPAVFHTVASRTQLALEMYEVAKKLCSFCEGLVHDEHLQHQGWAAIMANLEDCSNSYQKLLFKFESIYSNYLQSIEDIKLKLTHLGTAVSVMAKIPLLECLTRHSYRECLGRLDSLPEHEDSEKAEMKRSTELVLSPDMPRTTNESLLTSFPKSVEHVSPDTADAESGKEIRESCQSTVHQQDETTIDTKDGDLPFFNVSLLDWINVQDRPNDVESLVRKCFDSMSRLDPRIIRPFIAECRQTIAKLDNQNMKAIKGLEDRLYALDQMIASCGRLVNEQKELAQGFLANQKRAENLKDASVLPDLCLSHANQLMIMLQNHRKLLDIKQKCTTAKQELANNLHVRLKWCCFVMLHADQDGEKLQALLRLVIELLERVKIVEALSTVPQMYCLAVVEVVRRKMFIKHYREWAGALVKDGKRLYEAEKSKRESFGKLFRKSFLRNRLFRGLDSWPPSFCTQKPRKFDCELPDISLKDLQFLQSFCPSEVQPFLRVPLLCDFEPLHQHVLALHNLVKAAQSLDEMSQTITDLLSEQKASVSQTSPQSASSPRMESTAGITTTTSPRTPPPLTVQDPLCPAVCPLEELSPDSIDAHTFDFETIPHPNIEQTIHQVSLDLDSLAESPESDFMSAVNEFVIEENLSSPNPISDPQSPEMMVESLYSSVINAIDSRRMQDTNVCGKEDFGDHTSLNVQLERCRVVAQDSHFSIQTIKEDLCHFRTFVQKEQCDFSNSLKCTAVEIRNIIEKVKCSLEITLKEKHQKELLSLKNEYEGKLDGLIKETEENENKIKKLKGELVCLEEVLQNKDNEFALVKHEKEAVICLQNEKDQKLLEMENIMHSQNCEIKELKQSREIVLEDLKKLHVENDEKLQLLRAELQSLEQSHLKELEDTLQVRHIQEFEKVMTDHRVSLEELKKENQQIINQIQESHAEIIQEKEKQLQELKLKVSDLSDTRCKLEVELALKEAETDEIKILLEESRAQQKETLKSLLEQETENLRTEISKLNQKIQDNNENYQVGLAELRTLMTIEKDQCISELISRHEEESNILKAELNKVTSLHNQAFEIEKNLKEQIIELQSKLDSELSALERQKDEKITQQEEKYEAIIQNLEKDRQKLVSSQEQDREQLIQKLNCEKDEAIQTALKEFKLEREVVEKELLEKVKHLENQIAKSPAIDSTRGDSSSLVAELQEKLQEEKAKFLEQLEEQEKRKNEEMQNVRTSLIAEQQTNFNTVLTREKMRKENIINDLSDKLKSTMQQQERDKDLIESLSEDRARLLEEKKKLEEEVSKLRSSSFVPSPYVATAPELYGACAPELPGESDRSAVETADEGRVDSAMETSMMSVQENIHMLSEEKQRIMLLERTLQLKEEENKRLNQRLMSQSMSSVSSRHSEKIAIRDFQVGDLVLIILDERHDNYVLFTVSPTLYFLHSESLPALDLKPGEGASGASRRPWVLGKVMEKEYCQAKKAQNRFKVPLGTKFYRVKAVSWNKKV
inactive: erlotinib 0.119 | [1] -0.066 | [2] 0.102 | [3] 0.046 | [4] 0.211 | [5] -0.07 | [6] 0.015 | [7] 0.03 | [8] -0.024 | [9] 0.022

RRAGC (UniProt Q9HB90)
UniProt Q9HB90, sequence (Q9HB90 whole entry, looked up): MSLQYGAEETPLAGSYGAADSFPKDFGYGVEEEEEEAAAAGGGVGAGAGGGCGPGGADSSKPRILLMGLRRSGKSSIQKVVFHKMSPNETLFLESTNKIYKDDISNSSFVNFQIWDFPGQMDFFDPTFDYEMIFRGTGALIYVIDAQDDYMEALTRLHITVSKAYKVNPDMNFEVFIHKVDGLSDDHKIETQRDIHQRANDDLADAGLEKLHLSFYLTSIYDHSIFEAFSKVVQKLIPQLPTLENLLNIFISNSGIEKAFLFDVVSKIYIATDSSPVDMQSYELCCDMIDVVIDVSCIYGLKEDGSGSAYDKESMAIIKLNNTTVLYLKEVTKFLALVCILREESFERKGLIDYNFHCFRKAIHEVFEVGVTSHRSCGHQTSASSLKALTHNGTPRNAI
inactive: erlotinib 0.014 | [1] 0.03 | [2] 0.047 | [3] -0.007 | [4] 0.019 | [5] 0.013 | [6] -0.051 | [7] -0.02 | [8] 0.014 | [9] 0.052

RUFY1 (UniProt Q96T51)
UniProt Q96T51, sequence (Q96T51 whole entry, looked up): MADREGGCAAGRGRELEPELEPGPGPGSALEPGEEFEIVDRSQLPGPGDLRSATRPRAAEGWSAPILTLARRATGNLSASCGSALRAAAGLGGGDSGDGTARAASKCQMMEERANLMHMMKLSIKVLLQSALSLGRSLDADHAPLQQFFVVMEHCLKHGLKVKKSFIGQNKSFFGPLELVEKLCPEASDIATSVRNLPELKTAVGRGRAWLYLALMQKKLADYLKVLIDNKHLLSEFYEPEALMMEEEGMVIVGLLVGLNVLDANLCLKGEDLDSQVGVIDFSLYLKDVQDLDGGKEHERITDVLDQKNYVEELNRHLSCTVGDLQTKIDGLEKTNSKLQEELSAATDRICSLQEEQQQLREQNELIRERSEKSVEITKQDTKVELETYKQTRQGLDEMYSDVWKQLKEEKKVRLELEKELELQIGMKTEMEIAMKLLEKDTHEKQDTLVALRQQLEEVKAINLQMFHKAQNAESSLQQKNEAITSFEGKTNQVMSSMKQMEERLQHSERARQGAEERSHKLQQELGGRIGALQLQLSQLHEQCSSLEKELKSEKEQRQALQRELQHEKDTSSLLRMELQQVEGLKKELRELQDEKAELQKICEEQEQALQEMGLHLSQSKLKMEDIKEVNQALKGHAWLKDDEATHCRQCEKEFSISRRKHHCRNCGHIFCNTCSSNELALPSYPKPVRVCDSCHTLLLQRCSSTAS
inactive: erlotinib 0.01 | [1] 0.094 | [2] -0.046 | [3] -0.018 | [4] 0.022 | [5] 0.034 | [6] -0.027 | [7] 0 | [8] 0.031 | [9] -0.084

RSPRY1 (UniProt Q96DX4)
UniProt Q96DX4, sequence (Q96DX4 whole entry, looked up): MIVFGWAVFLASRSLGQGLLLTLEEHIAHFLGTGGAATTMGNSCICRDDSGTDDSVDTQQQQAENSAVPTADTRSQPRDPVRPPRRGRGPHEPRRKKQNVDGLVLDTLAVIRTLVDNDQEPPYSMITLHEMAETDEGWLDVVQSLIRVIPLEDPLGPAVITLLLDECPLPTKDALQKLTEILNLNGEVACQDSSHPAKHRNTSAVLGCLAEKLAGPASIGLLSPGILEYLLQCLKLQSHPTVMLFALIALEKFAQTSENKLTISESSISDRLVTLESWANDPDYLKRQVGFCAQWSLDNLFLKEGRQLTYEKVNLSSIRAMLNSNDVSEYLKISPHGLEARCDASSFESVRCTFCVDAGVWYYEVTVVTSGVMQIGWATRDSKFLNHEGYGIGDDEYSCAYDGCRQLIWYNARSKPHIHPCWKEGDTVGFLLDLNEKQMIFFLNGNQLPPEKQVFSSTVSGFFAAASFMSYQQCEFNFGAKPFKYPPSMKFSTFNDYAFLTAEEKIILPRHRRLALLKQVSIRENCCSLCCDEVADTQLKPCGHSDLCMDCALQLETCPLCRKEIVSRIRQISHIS
inactive: erlotinib 0.028 | [1] 0.079 | [2] 0.016 | [3] 0.041 | [4] 0.017 | [5] -0.042 | [6] -0.006 | [7] -0.026 | [8] -0.014 | [9] 0.033
